Results from the supplement of paper PMC9262897, “Low-cost anti-mycobacterial drug discovery using engineered E. coli” (Nature Communications, 2022).
Counter-ions that a name gives are not always drawn. ± gives the standard deviation of the averaged measurements.

Key:
Assay in all cases: growth (OD600 after 10 h); higher = more growth (less inhibition)
[1] = system: E. coli TESEC Alr+ wild-type control; settings: compound 0.1 mM; raw OD600 reference: median of DMSO wells 0.241, cell-free background 0.041
Protocol: (§1)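 TESEC Mtb Alr E. coli, or the Alr+ wild-type control, in 384-well plates with Prestwick library compounds at 0.1 mM and 1% DMSO, across arabinose induction levels of 1E3 to 1E7 nM. Growth is read as OD600 after 10 h at 37 °C in triplicate biological replicates.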

E. coli TESEC Mtb Alr [2] = settings: compound 0.1 mM
Protocol: as §1

E. coli TESEC Mtb Asd = settings: compound 0.1 mM
Protocol: (§2)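 TESEC E. coli strains in which the native enzyme is deleted and replaced by arabinose-inducible Mtb Asd, DapB, CysH or TrpD, each grown in its selective medium. Strains were screened against the Prestwick library at 0.1 mM and 1% DMSO in 384-well format at low and high arabinose induction. Growth is read as OD600 after 10 h in triplicate.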

E. coli TESEC Mtb DapB = settings: compound 0.1 mM
Protocol: as §2

E. coli TESEC Mtb Alr [3] = settings: compound 0.1 mM; remark: listed apart in the source
Protocol: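 TESEC Mtb Alr E. coli (ΔaraC ΔtolC ΔentC Δalr ΔdadX, arabinose-inducible Mtb Alr) or the Alr+ wild-type control strain, grown in defined M9-fructose medium without D-alanine in 96-well plates with Prestwick library compounds at 0.1 mM and 1% DMSO. Low Alr induction is 0.1 µM arabinose and high induction is 10 mM arabinose.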

[4] = arabinose 1000 nM, raw OD600 reference: median of DMSO wells 0.294, cell-free background 0.041
[5] = arabinose 10000 nM, raw OD600 reference: median of DMSO wells 0.264, cell-free background 0.041
[6] = arabinose 100000 nM, raw OD600 reference: median of DMSO wells 0.201, cell-free background 0.041
[7] = arabinose 1000000 nM, raw OD600 reference: median of DMSO wells 0.193, cell-free background 0.041
[8] = arabinose 10000000 nM, raw OD600 reference: median of DMSO wells 0.146, cell-free background 0.041
[9] = arabinose induction (level): High, raw OD600 reference: median of DMSO wells 0.331, cell-free background 0.041
[10] = arabinose induction (level): Low, raw OD600 reference: median of DMSO wells 0.417, cell-free background 0.041
[11] = arabinose induction (level): High, raw OD600 reference: median of DMSO wells […], cell-free background 0.041
[12] = arabinose induction (level): Low, raw OD600 reference: median of DMSO wells 0.227, cell-free background 0.041
[13] = arabinose 100 nM, raw OD600 reference: median of DMSO wells 0.413, cell-free background 0.052
[14] = arabinose 10000000 nM, raw OD600 reference: median of DMSO wells […], cell-free background 0.052

Compound	growth [1]	growth (E. coli TESEC Mtb Alr [2]; [4])	growth (E. coli TESEC Mtb Alr [2]; [5])	growth (E. coli TESEC Mtb Alr [2]; [6])	growth (E. coli TESEC Mtb Alr [2]; [7])	growth (E. coli TESEC Mtb Alr [2]; [8])	growth (E. coli TESEC Mtb Asd; [9])	growth (E. coli TESEC Mtb Asd; [10])	growth (E. coli TESEC Mtb DapB; [11])	growth (E. coli TESEC Mtb DapB; [12])	growth (E. coli TESEC Mtb Alr [3]; [13])	growth (E. coli TESEC Mtb Alr [3]; [14])
CCCC(C(=O)OCCN(CC)CC)(c1ccccc1)c1ccccc1 [Proadifen hydrochloride]	0.0491 ± 0.0002	0.04737 ± 0.00042	0.04077 ± 0.00038	0.0496 ± 0.0007	0.04163 ± 0.00032	0.04523 ± 0.00015	0.0541 ± 0.001	0.0665 ± 0.012	0.126 ± 0.0053	0.129 ± 0.0055	0.319 ± 0.17	0.0643 ± 0.01
CC[C@H]1OC(=O)[C@H](C)[C@@H](O[C@H]2C[C@@](C)(OC)[C@@H](O)[C@H](C)O2)[C@H](C)[C@@H](O[C@@H]2O[C@H](C)C[C@H](N(C)C)[C@H]2O)[C@](C)(O)C[C@@H](C)C(=O)[C@H](C)[C@@H](O)[C@]1(C)O [Erythromycin]	0.04107 ± 0.00038	0.0413 ± 0.0016	0.03973 ± 5.8e-05	0.0421 ± 0.0013	0.0401 ± 0.0001	0.0414 ± 0.00076	0.0563 ± 0.0023	0.0536 ± 0.0019	0.04857 ± 0.00045	0.052 ± 0.0057	0.0567 ± 0.0002	0.05153 ± 0.00031
c1ccc2c(c1)CCCC2C1=NCCN1 (centres undefined) [Tetrahydrozoline hydrochloride]	0.237 ± 0.0097	0.297 ± 0.012	0.247 ± 0.0046	0.184 ± 0.015	0.174 ± 0.0044	0.14 ± 0.0055	0.435 ± 0.062	0.437 ± 0.03	0.203 ± 0.018	0.226 ± 0.031	0.4131 ± 0.0035	0.343 ± 0.01
O=C(O)Cc1ccc(-c2ccccc2)cc1 [Felbinac]	0.235 ± 0.0055	0.277 ± 0.023	0.245 ± 0.0027	0.163 ± 0.0054	0.173 ± 0.0071	0.1221 ± 0.00095	0.273 ± 0.054	0.434 ± 0.02	0.194 ± 0.014	0.206 ± 0.022	0.396 ± 0.014	0.305 ± 0.0053
CCCCNC(=O)NS(=O)(=O)c1ccc(C)cc1 [Tolbutamide]	0.253 ± 0.0049	0.295 ± 0.005	0.243 ± 0.0065	0.191 ± 0.018	0.16 ± 0.006	0.136 ± 0.0022	0.222 ± 0.016	0.405 ± 0.074	0.187 ± 0.021	0.186 ± 0.012	0.409 ± 0.006	0.352 ± 0.021
Cc1ccccc1OCC(O)CO (centres undefined) [Mephenesin]	0.258 ± 0.0026	0.286 ± 0.0091	0.261 ± 0.016	0.209 ± 0.016	0.184 ± 0.0048	0.14 ± 0.0045	0.416 ± 0.023	0.45 ± 0.025	0.197 ± 0.0078	0.239 ± 0.02	0.413 ± 0.0097	0.373 ± 0.0043
CN1[C@@H]2CC[C@H]1C[C@@H](OC(=O)c1c[nH]c3ccccc13)C2 [Tropisetron HCl]	0.224 ± 0.0054	0.294 ± 0.0064	0.273 ± 0.0034	0.216 ± 0.036	0.177 ± 0.0038	0.158 ± 0.0026	0.305 ± 0.044	0.319 ± 0.034	0.219 ± 0.02	0.264 ± 0.05	0.402 ± 0.012	0.359 ± 0.0044
COCCOC(=O)C1=C(C)NC(C)=C(C(=O)OC/C=C/c2ccccc2)C1c1cccc([N+](=O)[O-])c1 (centres undefined) [Cilnidipine]	0.275 ± 0.0065	0.333 ± 0.0093	0.304 ± 0.028	0.195 ± 0.022	0.14 ± 0.015	0.164 ± 0.0066	0.187 ± 0.016	0.319 ± 0.026	0.169 ± 0.0093	0.21 ± 0.025	0.457 ± 0.0093	0.253 ± 0.026
CC(C)(C)NCC(O)c1cc(O)cc(O)c1 (centres undefined) [Terbutaline hemisulfate]	0.251 ± 0.0065	0.301 ± 0.0057	0.265 ± 0.0072	0.238 ± 0.047	0.1766 ± 0.0011	0.163 ± 0.0049	0.293 ± 0.03	0.385 ± 0.042	0.226 ± 0.004	0.221 ± 0.013	0.402 ± 0.0092	0.354 ± 0.026
CCN1CCCC1CNC(=O)c1cc(S(=O)(=O)CC)c(N)cc1OC (centres undefined) [Amisulpride]	0.235 ± 0.0063	0.3 ± 0.011	0.253 ± 0.005	0.251 ± 0.025	0.169 ± 0.003	0.16 ± 0.0017	0.332 ± 0.093	0.377 ± 0.067	0.224 ± 0.02	0.239 ± 0.031	0.408 ± 0.011	0.3237 ± 0.0029
CS(=O)(=O)Nc1ccc([N+](=O)[O-])cc1Oc1ccccc1 [Nimesulide]	0.1929 ± 0.00095	0.206 ± 0.0095	0.247 ± 0.0073	0.149 ± 0.0051	0.137 ± 0.0025	0.139 ± 0.0087	0.272 ± 0.088	0.329 ± 0.056	0.201 ± 0.0065	0.248 ± 0.091	0.359 ± 0.026	0.286 ± 0.01
CC(C)NC[C@@H](O)COc1cccc2ccccc12 [(R)-Propranolol hydrochloride]	0.205 ± 0.01	0.262 ± 0.0043	0.291 ± 0.0066	0.186 ± 0.015	0.216 ± 0.028	0.142 ± 0.0024	0.263 ± 0.076	0.2622 ± 0.0023	0.193 ± 0.01	0.212 ± 0.027	0.4273 ± 0.0035	0.326 ± 0.012
CCN(CCCc1ccccc1)CCCc1ccccc1 [Alverine citrate salt]	0.205 ± 0.011	0.221 ± 0.013	0.286 ± 0.0067	0.177 ± 0.0094	0.1472 ± 0.00053	0.156 ± 0.011	0.211 ± 0.032	0.4 ± 0.074	0.153 ± 0.0058	0.205 ± 0.054	0.418 ± 0.0047	0.328 ± 0.0065
Cc1ncc([N+](=O)[O-])n1CC(O)CCl (centres undefined) [Ornidazole]	0.233 ± 0.0094	0.282 ± 0.012	0.268 ± 0.007	0.225 ± 0.019	0.177 ± 0.0086	0.1385 ± 0.00036	0.381 ± 0.015	0.421 ± 0.028	0.191 ± 0.0088	0.218 ± 0.031	0.409 ± 0.0059	0.369 ± 0.02
CN1CCCN=C1/C=C/c1cccs1 [Pyrantel tartrate]	0.235 ± 0.0042	0.278 ± 0.0075	0.268 ± 0.0081	0.191 ± 0.015	0.187 ± 0.00096	0.148 ± 0.0055	0.347 ± 0.032	0.416 ± 0.039	0.197 ± 0.0092	0.249 ± 0.046	0.409 ± 0.0096	0.3434 ± 0.0026
C[C@]12CC[C@@H]3c4ccc(O)cc4CC[C@H]3[C@@H]1C[C@@H](O)[C@@H]2O [Estriol]	0.152 ± 0.0072	0.218 ± 0.018	0.277 ± 0.015	0.148 ± 0.0042	0.135 ± 0.0069	0.143 ± 0.0047	0.221 ± 0.043	0.264 ± 0.034	0.183 ± 0.008	0.203 ± 0.033	0.432 ± 0.0087	0.258 ± 0.013
CN(C)CCCC1(c2ccc(F)cc2)OCc2cc(C#N)ccc21 (centres undefined) [Citalopram Hydrobromide]	0.207 ± 0.0054	0.272 ± 0.011	0.25 ± 0.0072	0.173 ± 0.0067	0.155 ± 0.0054	0.138 ± 0.0049	0.289 ± 0.024	0.397 ± 0.051	0.191 ± 0.022	0.211 ± 0.017	0.4152 ± 0.0024	0.321 ± 0.017
